In ChEMBL document CHEMBL1201862, “PubChem BioAssay data set” (2004):
Values joined by “and” are separate entries in the source; they are usually repeats but may differ in a detail not shown here. Equal entries are not always repeated. Screen size: about 400,000 compounds; about 2,100 (0.53%) were called active. Inconclusive results (about 14%) are left out. How the calls were made is not given here. The full list was thinned out, with actives kept by preference.

These compounds were tested against Ataxin-2 (Homo sapiens) (UniProt Q99700) (assay: qHTS for Inhibitors of ATXN expression.).
Ataxin-2 (Homo sapiens), sequence (Q99700 whole entry): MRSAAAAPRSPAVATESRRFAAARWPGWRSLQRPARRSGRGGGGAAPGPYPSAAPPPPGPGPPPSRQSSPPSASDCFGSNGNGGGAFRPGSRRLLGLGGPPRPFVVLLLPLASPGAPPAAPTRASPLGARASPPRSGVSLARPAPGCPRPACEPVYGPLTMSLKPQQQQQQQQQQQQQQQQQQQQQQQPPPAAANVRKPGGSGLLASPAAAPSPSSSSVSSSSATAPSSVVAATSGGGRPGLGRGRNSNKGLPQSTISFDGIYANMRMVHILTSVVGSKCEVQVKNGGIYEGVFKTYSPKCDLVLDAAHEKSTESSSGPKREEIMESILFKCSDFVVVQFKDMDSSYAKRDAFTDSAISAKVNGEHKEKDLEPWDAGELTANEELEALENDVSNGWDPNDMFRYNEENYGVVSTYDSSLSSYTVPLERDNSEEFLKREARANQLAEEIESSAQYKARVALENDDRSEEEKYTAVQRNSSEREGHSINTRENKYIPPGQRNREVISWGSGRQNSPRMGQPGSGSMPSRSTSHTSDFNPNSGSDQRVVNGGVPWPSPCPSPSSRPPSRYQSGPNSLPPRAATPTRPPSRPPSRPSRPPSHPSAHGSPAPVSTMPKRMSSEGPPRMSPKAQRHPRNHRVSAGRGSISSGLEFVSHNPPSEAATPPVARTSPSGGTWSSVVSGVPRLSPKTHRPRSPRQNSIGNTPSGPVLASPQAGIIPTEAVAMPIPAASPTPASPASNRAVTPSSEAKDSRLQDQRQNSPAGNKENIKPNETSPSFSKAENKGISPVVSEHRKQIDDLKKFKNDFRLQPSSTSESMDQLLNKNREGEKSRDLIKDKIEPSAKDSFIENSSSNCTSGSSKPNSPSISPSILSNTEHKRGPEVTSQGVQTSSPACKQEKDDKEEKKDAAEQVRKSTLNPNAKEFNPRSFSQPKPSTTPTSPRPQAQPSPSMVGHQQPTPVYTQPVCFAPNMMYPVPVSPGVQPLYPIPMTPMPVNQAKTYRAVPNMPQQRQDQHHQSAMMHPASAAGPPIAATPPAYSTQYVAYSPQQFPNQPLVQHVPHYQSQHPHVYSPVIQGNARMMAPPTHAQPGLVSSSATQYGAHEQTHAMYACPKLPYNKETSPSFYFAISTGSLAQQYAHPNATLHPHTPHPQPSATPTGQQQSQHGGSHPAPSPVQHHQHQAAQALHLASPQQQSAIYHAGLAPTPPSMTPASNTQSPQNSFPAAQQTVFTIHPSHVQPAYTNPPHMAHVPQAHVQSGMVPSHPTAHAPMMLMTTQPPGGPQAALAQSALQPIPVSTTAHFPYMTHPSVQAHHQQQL
Assay type: functional
With `CCN(C(=O)c1ccco1)c1nc(-c2ccc(OC)cc2)cs1` the Potency was “inactive”.
For `CCc1cnc2c(c1SC(C(C)=O)C(=O)N(C)C)c(=O)n(C)c(=O)n2C` (configuration not stated), the Potency was 39.8 µM (active).
With `CCC(C)n1c(=N)c(C(=O)NC2CCCCC2)cc2c(=O)n3ccccc3nc21` (configuration not stated) the Potency was “inactive”.
For `Fc1ccc(-n2c(S)nnc2-c2ccc3ccccc3n2)cc1Cl`, the Potency was “inactive”.
In the case of `CCc1nnc(NC(=O)c2ccc(S(=O)(=O)N(CCOC)CCOC)cc2)s1`, the Potency is reported as “inactive”.
In the case of `C/C(=N/NC(=O)c1ccncc1)c1cc2ccc(O)cc2oc1=O`, the Potency is reported as “inactive”.
For `C=Cc1ccc(Cn2c(C(=O)O)c(CNC3CCCC3)c3ccc(C)cc32)cc1`, the Potency was 44.7 µM (active).
With `COc1ccc(C(=O)/C(C#N)=N/Nc2ccc([N+](=O)[O-])cc2)cc1` the Potency was 10 µM (active).
`Nc1c(C(=O)NCCN2CCOCC2)c2nc3ccccc3nc2n1CCc1ccccc1` was tested, and the Potency was “inactive”.
In the case of `CCN1CCN(c2cc(C)c3cc(NC(S)=NCCCN4CCc5ccccc5C4)ccc3n2)CC1`, the Potency is reported as 25.1 µM (active).
In the case of `O=C1c2c(O)ccc(O)c2C(=O)c2c(NCCNCCO)ccc(NCCNCCO)c21`, the Potency is reported as 2.99 µM (active) and 20 µM (active).
`Clc1ccc2c(SCC3CO3)c3ccccc3nc2c1` (configuration not stated) was tested, and the Potency was 23.8 µM (active).
For `CCCCOc1ccccc1C1C(C(=O)OC)=CN(CC)C=C1C(=O)OC`, the Potency was “inactive”.
In the case of `CCN(CC)c1ccc(/C=c2\sc3nc4ccccc4n3c2=O)c(O)c1`, the Potency is reported as “inactive”.
In the case of `CCCN(CC(=O)Nc1ccccc1C)C(=O)c1ccc(N2CCCC2=O)cc1`, the Potency is reported as “inactive”.
For `COCc1cc(C)nc(SCC(=O)Nc2nc(C)cs2)c1C#N`, the Potency was “inactive”.
`O=c1[nH]c(=O)c2nc(-c3ccc(Cl)cc3)cnc2[nH]1` was tested, and the Potency was “inactive”.
In the case of `Cc1ccc(O)c(Nc2c3ccccc3nc3ccccc23)c1`, the Potency is reported as “inactive”.
`COc1cc(/C=C/C(=O)OCC(=O)NC2CCS(=O)(=O)C2)ccc1OC(F)F` (configuration not stated) was tested, and the Potency was “inactive”.
With `COc1ccc(Cl)cc1CC1(C)C(=O)Nc2ccc(S(=O)(=O)NC3CCCCC3)cc21` (configuration not stated) the Potency was 35.5 µM (active).
For `CN(C)CCN(C(=O)C1CCCCC1)c1nc2cc3c(cc2s1)OCCO3`, the Potency was “inactive”.
For `CCOC(=O)C1=C(COC(=O)COc2cccc(C)c2C)NC(=O)NC1C` (configuration not stated), the Potency was “inactive”.
For `COc1ccc2c(c1)c(=O)oc1cc(O)ccc12`, the Potency was “inactive”.
`Cc1ccc2c(c1)[nH]c1c(N3CCN(Cc4ccccc4)CC3)ncnc12` was tested, and the Potency was 11.2 µM (active).
`CCN1CCN(c2cc(C)c3cc(NC(=O)CCC(=O)Nc4ccc(OC)cc4OC)ccc3n2)CC1` was tested, and the Potency was “inactive”.
With `COc1ccc(C2CC(c3ccc(Cl)cc3)=NN2c2ccc(S(N)(=O)=O)cc2)cc1` (configuration not stated) the Potency was “inactive”.
For `Nc1c(C(=O)CSc2ncccn2)c(=O)[nH]c(=O)n1C1CC1`, the Potency was “inactive”.
`CC(C)c1ccc(NC2=NN=C(c3cccs3)CS2)cc1` was tested, and the Potency was “inactive”.
With `CC(C)(C)NC(=S)N/N=C\c1ccc(-c2ccc([N+](=O)[O-])cc2)o1` the Potency was “inactive”.
`CCCn1nc(NC(=O)c2ccco2)c2cc3ccccc3nc21` was tested, and the Potency was “inactive”.
With `Fc1ccc(Br)cc1C1C=C(c2ccc(Br)cc2)Nc2nnnn21` (configuration not stated) the Potency was “inactive”.
With `COc1ccc(C2CC(c3ccccc3C(F)(F)F)=NN2c2ccc(S(N)(=O)=O)cc2)cc1` (configuration not stated) the Potency was “inactive”.
With `COc1ccc(Nc2nc(Nc3ccc(OC)cc3OC)nc(N3CCN(C)CC3)n2)c(OC)c1` the Potency was “inactive”.
With `CCC(=O)NC(c1ccc(OC)c(OC)c1)c1cc(Cl)c2cccnc2c1O` (configuration not stated) the Potency was “inactive”.
In the case of `COc1ccc(CNC2=NC(=O)CC(C(=O)Nc3ccc([N+](=O)[O-])cc3C)S2)cc1` (configuration not stated), the Potency is reported as “inactive”.
With `Cc1cc(C)c(C)c(S(=O)(=O)NCc2ccc(C(=O)N3CCN(C)CC3)cc2)c1C` the Potency was “inactive”.
In the case of `COCCCN=C(S)Nc1ccc2nc(N3CCOCC3)cc(C)c2c1`, the Potency is reported as “inactive”.
For `COc1ccc(Cl)cc1N(CC(=O)N(C)C)S(=O)(=O)c1ccc(C)c([N+](=O)[O-])c1`, the Potency was “inactive”.
For `C=Cc1ccc(Cn2c(C(=O)O)c(CNCc3cccs3)c3ccc(C)cc32)cc1`, the Potency was 25.1 µM (active).
With `COc1ccc2nc(-c3ccco3)c(-c3ccco3)nc2c1` the Potency was “inactive”.
With `O=C(O)c1cccc(N2C(=O)c3cccc4c(Cl)ccc(c34)C2=O)c1` the Potency was “inactive”.
With `CN1CCN(c2ccc(NC(=O)c3sc4ccccc4c3Cl)cc2)CC1` the Potency was “inactive”.
For `CCn1c(=O)cc(SCC(=O)N2CCN(c3cc(C)ccc3C)CC2)c2ccccc21`, the Potency was 35.5 µM (active).
`CCn1nc(NC(=O)C(C)C)c2cc3cccc(C)c3nc21` was tested, and the Potency was “inactive”.
For `COc1ccc(-c2cc(C(F)(F)F)n3ncc(C(=O)NCC4CCCO4)c3n2)cc1` (configuration not stated), the Potency was “inactive”.
For `N#Cc1ccc2sn(-c3ccccc3)c(=O)c2c1`, the Potency was 22.4 µM (active).
With `COc1ccccc1CCn1c(N)c(C#N)c2nc3ccccc3nc21` the Potency was “inactive”.
With `CCCCCCn1c(=O)n2n(c1=O)C[C@]1(OC(=O)NCC3CCCCC3)CN(S(=O)(=O)c3ccc(C)cc3)C[C@]1(O)C2` the Potency was 31.6 µM (active).
`COC(=O)C1=C(C)N(c2ccc(OC)cc2)C(C)=C(C(=O)OC)C1c1ccccc1` was tested, and the Potency was “inactive”.
For `COc1ccc(C2C=C(c3ccccc3)Nc3nc(NS(=O)(=O)c4ccc(C)cc4)nn32)cc1` (configuration not stated), the Potency was “inactive”.
In the case of `Cn1cc(C(=O)CCl)c2ccccc21`, the Potency is reported as 35.5 µM (active).
For `CCOC(=O)CSC1=NC(=O)/C(=C\c2ccc(OC(C)=O)cc2)S1`, the Potency was 28.2 µM (active).
In the case of `CC(CCc1ccccc1)NCC(O)c1cccc([N+](=O)[O-])c1` (configuration not stated), the Potency is reported as “inactive”.
For `C=C1CC(COc2ccc3c(C)c(Cl)c(=O)oc3c2)(c2ccccc2)OC1=O` (configuration not stated), the Potency was 9.47 µM (active).
In the case of `COc1ccc(CN2C(=O)c3cccnc3C2=O)cc1S(=O)(=O)N1CCOc2ccccc21`, the Potency is reported as “inactive”.
With `CCCc1cc(NCCCN(C)C)n2c(nc3ccccc32)c1C#N` the Potency was “inactive”.
In the case of `COc1ccc(C2CC(c3ccc(C(F)(F)F)cc3)=NN2c2ccc(S(N)(=O)=O)cc2)cc1` (configuration not stated), the Potency is reported as “inactive”.
For `O=c1c2ccccc2n(CC(O)CN2CCOCC2)c2ccccc12` (configuration not stated), the Potency was “inactive”.
With `C#CCOc1ccc(C2C(C#N)=C(N)Oc3cc(O)ccc32)cc1` (configuration not stated) the Potency was “inactive”.
`CCCc1c(C(=O)N/N=C/c2c[nH]c3ccccc23)nnn1-c1nonc1N` was tested, and the Potency was “inactive”.
In the case of `CC1(C)Cc2c(C#N)c(NCCO)nc(-c3ccco3)c2CO1`, the Potency is reported as “inactive”.
In the case of `COC(=O)c1sc2nc3c(c(-c4cccs4)c2c1N)CCCC3`, the Potency is reported as “inactive”.
`COc1ccccc1CC(NC(C)=O)C(=O)NC1CCN(C(=O)NCc2ccccc2)CC1` (configuration not stated) was tested, and the Potency was “inactive”.
In the case of `COc1ccc(-c2cc(-c3ccc(N)cc3)nc(N)c2C#N)cc1OC`, the Potency is reported as “inactive”.
`CCN1C(=O)c2cccc3c(S(=O)(=O)NCc4ccccc4)ccc1c23` was tested, and the Potency was “inactive”.
In the case of `COc1ccc(C)cc1NC(=O)c1sc2ncnc(N3CCN(c4ccccn4)CC3)c2c1C`, the Potency is reported as “inactive”.
`COc1cccc(/C=C/c2nc(C#N)c(NC3CCCCC3)o2)c1` was tested, and the Potency was “inactive”.
With `Cc1cc(/C=C2/C(=N)N3C(=NC2=O)SN=C3S(C)(=O)=O)c(C)n1-c1ccccc1` the Potency was “inactive”.
With `Cc1c(S(=O)(=O)N2CCN(c3cccc(C(F)(F)F)c3)CC2)c(=O)n(C)c(=O)n1C` the Potency was “inactive”.
`COc1cc(OC)cc(-c2sc3ccc(OC)cc3c2C#CC2(N)CCCCC2)c1` was tested, and the Potency was 39.8 µM (active).
In the case of `NS(=O)(=O)c1ccc(CCNS(=O)(=O)c2ccc(Cl)s2)cc1`, the Potency is reported as “inactive”.
`COc1ccc(OC)c(NC(=O)c2c(NCc3ccc(OC)c(OC)c3)sc3c2CCC3)c1` was tested, and the Potency was 39.8 µM (active).
For `Cc1cnc(C(=O)OCC(=O)Nc2cccc3ccccc23)cn1`, the Potency was “inactive”.
With `CCN(C(=O)c1cc2c(=O)n3ccccc3nc2n1C)C1CCCCC1` the Potency was “inactive”.
`Oc1nc2ccccc2nc1-c1nnnn1Cc1ccccc1` was tested, and the Potency was “inactive”.
In the case of `COC(=O)C1=CN(C(C)C)C=C(C(=O)OC)C1c1cccc(OC)c1`, the Potency is reported as “inactive”.
`NC(CCc1ccccc1)c1csc(NC(=O)Nc2cccc(C(F)(F)F)c2)n1` (configuration not stated) was tested, and the Potency was 39.8 µM (active).
With `CCOC(=O)c1cc2c(=O)n3ccccc3nc2n(CC2CCCO2)/c1=N\C(C)=O` (configuration not stated) the Potency was “inactive”.
In the case of `C=CCNC(=O)c1c(N)n(-c2cccc(S(N)(=O)=O)c2)c2nc3ccccc3nc12`, the Potency is reported as “inactive”.
For `COCCCn1/c(=N/C(=O)c2ccccc2)c(C#N)cc2c(=O)n3cccc(C)c3nc21`, the Potency was “inactive”.
For `COc1ccc(OC)c(/C=C2\Oc3cc(OCC(=O)N4CC(O)C[C@H]4C(=O)O)ccc3C2=O)c1` (some centres not stated), the Potency was “inactive”.
For `O[C@H]1CN(CC2CCCCC2)[C@@H](c2ccc(Cl)cc2)C[C@@H]1n1cc(C2CC2)nn1`, the Potency was 20 µM (active).
With `COC(=O)c1cc2c(=O)c3ccccc3oc2nc1/C=C/N(C)C` the Potency was “inactive”.
In the case of `CCCCc1c(-c2ccccc2OC)ncn1CCc1ccc(OC)cc1`, the Potency is reported as 39.8 µM (active).
For `CC(=O)Nc1ccc(N/C=C(\C=O)c2nc3ccccc3o2)cc1`, the Potency was “inactive”.
With `O=C(CN(c1cccc(C(F)(F)F)c1)S(=O)(=O)c1ccc(Cl)c([N+](=O)[O-])c1)NCc1ccccc1Cl` the Potency was 39.8 µM (active).
In the case of `COc1ccc(-c2cc(C(=O)Nc3ccc(S(=O)(=O)Nc4onc(C)c4C)cc3)c3ccccc3n2)cc1`, the Potency is reported as “inactive”.
For `COc1ccc(-c2csc(/C(C#N)=C/Nc3cc4oc5ccccc5c4cc3OC)n2)cc1`, the Potency was “inactive”.
With `CCOc1cc(/C=N/Nc2nc(-c3cccc(S(=O)(=O)N4CCCC4)c3)cs2)ccc1O` the Potency was 25.1 µM (active).
`Cc1nn2c(-c3ccccc3)c(-c3ccccc3)nc2nc1O` was tested, and the Potency was “inactive”.
For `CCN1C(=O)c2cccc3c(S(=O)(=O)N4CCNCC4)ccc1c23`, the Potency was “inactive”.
With `CCOc1ccccc1N(CC)C(=O)Cn1ncc2c1-c1ccccc1OC2` the Potency was 39.8 µM (active).
With `COC(=O)C1C2CC3c4[nH]c5cc(OC)ccc5c4CCN3CC2CC(OC2CCCCO2)C1OC` (configuration not stated) the Potency was “inactive”.
For `COc1ccc(-c2nc3ccc(Cl)cn3c2Cc2cccc(F)c2)cc1OC`, the Potency was 39.8 µM (active).
`N#Cc1c(-c2ccccc2F)cc(C2CC2)nc1SCC(=O)c1cccs1` was tested, and the Potency was “inactive”.
In the case of `CCOC(=O)[C@]12Cc3c(cc(OC)c(OC)c3OC)[C@H]1N(CCC(=O)OC)C(=O)c1cc(OC)ccc12`, the Potency is reported as 22.4 µM (active).
For `Nc1ccc(Cn2ccc3c4c(N)nc(N)nc4ccc32)cc1`, the Potency was 29.9 µM (active).
